54 sequences from publication PMC10726135, “HNF4α isoforms regulate the circadian balance between carbohydrate and lipid metabolism in the liver” can be followed below.

The full ranking holds about 18,000 sequences; the median of “log2 normalized intensity” is about 0.36, and the highest 2% start at about 7.3. This excerpt belongs to a sample that is enriched for the highest values.

The assay concerns the target T1, HNF4alpha8 (COS-7 nuclear extract) (Homo sapiens, UniProt P41235-5 1-452).
T1 sequence: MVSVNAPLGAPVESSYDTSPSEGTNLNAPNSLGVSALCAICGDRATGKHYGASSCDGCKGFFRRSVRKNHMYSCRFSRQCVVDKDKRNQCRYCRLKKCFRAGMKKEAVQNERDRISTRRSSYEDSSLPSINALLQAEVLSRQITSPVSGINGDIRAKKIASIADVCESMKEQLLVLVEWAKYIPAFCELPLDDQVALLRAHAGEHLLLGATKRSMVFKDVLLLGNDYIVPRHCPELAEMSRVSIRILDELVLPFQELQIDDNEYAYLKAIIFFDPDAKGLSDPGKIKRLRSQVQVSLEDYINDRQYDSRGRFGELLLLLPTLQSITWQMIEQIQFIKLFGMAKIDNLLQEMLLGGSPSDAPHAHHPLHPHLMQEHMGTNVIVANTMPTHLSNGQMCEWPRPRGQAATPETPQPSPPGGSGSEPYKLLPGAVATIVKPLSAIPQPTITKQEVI
Nature of the assay: protein-binding microarray; COS-7 nuclear extract on double-stranded Agilent 4x180k PBM; binding buffer, salt, pH and temperature not given in the material; high values mean tight binding. The note with it: chain copies: 2; label: 3' end of strand 1 on the slide; dsDNA, one strand shown. In a few lines:
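COS-7 cells were transiently transfected by CaPO4 with an expression vector for a human HNF4α isoform, and nuclear extracts were prepared from them. The extracts were applied to a custom Agilent SurePrint G3 4x180k array of double-stranded ~60-nt oligonucleotides, with ~44,000 test sequences spotted in quadruplicate. An Agilent G2565CA scanner imaged bound HNF4α at 2-µm resolution. Binding signal is the background-corrected, normalized gProcessedSignal from Agilent software.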
On to “ATCAGAGCAAAGTTCAATTTCCAACAAATGGCCTAGGGAGATTAGAGTATCGGTCGA”, for which the binding signal was found to be 3.74 log2 normalized intensity. Regarding “ACTGCCCGCTGGCCTCCCCATCCTCATGACGCCTAGGGAGATTAGAGTATCGGTCGA”, the binding signal was determined as 2.93 log2 normalized intensity. The same measure for “ATTTGGACTTTTACTCTTAGAGATAATGGGGCCTAGGGAGATTAGAGTATCGGTCGA”: 2.47 log2 normalized intensity; for “AGGTGACCTTTGCTCCGGTTCCCAATAAGTGCCTAGGGAGATTAGAGTATCGGTCGA”: 5.71 log2 normalized intensity. The same measure for “AAGGCTGTCACACTGGCCTTTGCCCTCGCTGCCTAGGGAGATTAGAGTATCGGTCGA”: 5.82 log2 normalized intensity; for “TTCTTTTTGAAGCAAAGCCTTTGAGCAGATGCCTAGGGAGATTAGAGTATCGGTCGA”: 0.807 log2 normalized intensity; for “AGCGATCATGGGTGACCCGTTAAGAATGAGGCCTAGGGAGATTAGAGTATCGGTCGA”: 1.24 log2 normalized intensity. For the sequence “AAGTGCGTCCTGTGGCAAAGGTGAATGACCGCCTAGGGAGATTAGAGTATCGGTCGA”, the binding signal is 2.99 log2 normalized intensity. With “AGCAATTCAAATTCTTTGCCATGACCTTTGGCCTAGGGAGATTAGAGTATCGGTCGA”, the binding signal came out at 6.24 log2 normalized intensity.

As for “AGAGGGGGTTTGTTTTTTGCCCTTTGTACCGCCTAGGGAGATTAGAGTATCGGTCGA”, the binding signal amounted to 8.63 log2 normalized intensity. The same measure for “TTGGAGAATGCCTTTTGTGTAGGAGTACACGCCTAGGGAGATTAGAGTATCGGTCGA”: 1.46 log2 normalized intensity; for “TGCCAAGGAGCCTCTGCAACCTTTGCTCTCGCCTAGGGAGATTAGAGTATCGGTCGA”: 6.62 log2 normalized intensity. Consider “TGAGTATCCAAAGGTCAGTGACAAATGTCAGCCTAGGGAGATTAGAGTATCGGTCGA”, for which the binding signal was 4.51 log2 normalized intensity. The same measure for “ATAGCAAACACGATTGGATGGAAGGTCCTTGCCTAGGGAGATTAGAGTATCGGTCGA”: 0.748 log2 normalized intensity; for “CCACTGGTGTAAGCTCTGGAGTCCAAAGGTGCCTAGGGAGATTAGAGTATCGGTCGA”: 4.54 log2 normalized intensity; for “CGCCGGGCGCCGCTCTGAGTGACCTTTCACGCCTAGGGAGATTAGAGTATCGGTCGA”: 5.71 log2 normalized intensity. The same measure for “ATCCACCCATCCAAAGGTCAGCAATCTCAAGCCTAGGGAGATTAGAGTATCGGTCGA”: 3.45 log2 normalized intensity; for “ATCCCCCACACCGAGATAGTAGAGATAGTGGCCTAGGGAGATTAGAGTATCGGTCGA”: 2.5 log2 normalized intensity. The same measure for “AGCAAACCTGTCTCTCTGCATTCCTCCTGGGCCTAGGGAGATTAGAGTATCGGTCGA”: 0.684 log2 normalized intensity; for “TTGCCCTTTGCCCAACCCTCTCCCACTCCCGCCTAGGGAGATTAGAGTATCGGTCGA”: 4.93 log2 normalized intensity. Take “CATCATAAACCCGATCCTTACTATTAGGTCGCCTAGGGAGATTAGAGTATCGGTCGA”: the binding signal was 1 log2 normalized intensity. The same measure for “TTGTGAGTCCAAAGGTCAGCCGGGGAAGGTGCCTAGGGAGATTAGAGTATCGGTCGA”: 7.55 log2 normalized intensity; for “CCTGAGAGGCCAGTTTGACCTTTGCATTCTGCCTAGGGAGATTAGAGTATCGGTCGA”: 8.31 log2 normalized intensity; for “TCACCAGGATGGGCCATGACCTTTACCCCCGCCTAGGGAGATTAGAGTATCGGTCGA”: 10 log2 normalized intensity. The same measure for “CAGAGGCTTCCTCTTTGGTGCAAAGGTCAGGCCTAGGGAGATTAGAGTATCGGTCGA”: 7.47 log2 normalized intensity; for “AAGGGCTGAGGTTAAAGTCCACATTCTTTAGCCTAGGGAGATTAGAGTATCGGTCGA”: 6.82 log2 normalized intensity; for “TTTTAATTAGAACTGTAATTGAGTAACCAGGCCTAGGGAGATTAGAGTATCGGTCGA”: 0.406 log2 normalized intensity. Take “GACAGCTGGGCCCTGCCTGACCTGCCCTTTGCCTAGGGAGATTAGAGTATCGGTCGA”: the binding signal is 5.01 log2 normalized intensity.

In the case of “GAATCTACAGAATTCTCATGGAGGACTTTGGCCTAGGGAGATTAGAGTATCGGTCGA”, the binding signal is 3.31 log2 normalized intensity.

“GCAGGGGATGCCCTTTGACCTCTGCTTCCTGCCTAGGGAGATTAGAGTATCGGTCGA”: the binding signal was found to be 8.67 log2 normalized intensity.

For the sequence “GATGTTCTACACTGCTTACCCTGCAGTGTGGCCTAGGGAGATTAGAGTATCGGTCGA”, the binding signal came out at -0.757 log2 normalized intensity. The same measure for “GGGAAGCTGTGTGAAGTGACTTGCCCTGTTGCCTAGGGAGATTAGAGTATCGGTCGA”: 2.3 log2 normalized intensity. Regarding “TCCTGATCTTTGACCTGGAGCATGACCCTTGCCTAGGGAGATTAGAGTATCGGTCGA”, the binding signal is 5.6 log2 normalized intensity. The same measure for “TGGGTTCAAAGGTCAGAAAAAGCTGACGCCGCCTAGGGAGATTAGAGTATCGGTCGA”: 7.25 log2 normalized intensity. On to “AAGACAGGGGCTATTTCTGACCTTTGCACCGCCTAGGGAGATTAGAGTATCGGTCGA”, for which the binding signal worked out at 10.2 log2 normalized intensity. The same measure for “AGATAGCATTCCAAGAGAGCAAAGTGCTTTGCCTAGGGAGATTAGAGTATCGGTCGA”: 1.21 log2 normalized intensity; for “GGTCCTAAGACTAACCTTTGACCATCCACGGCCTAGGGAGATTAGAGTATCGGTCGA”: 6.44 log2 normalized intensity. The same measure for “ATCTGTATCAGCCTGTGACAAAGTCCATCTGCCTAGGGAGATTAGAGTATCGGTCGA”: 5.65 log2 normalized intensity. The same measure for “AGCCTCTCACAGTAGCCCAGGTCCTTTGGTGCCTAGGGAGATTAGAGTATCGGTCGA”: 0.598 log2 normalized intensity.

As for “ATCTGACCTTTGGTTAACTTCTTAACTTGGGCCTAGGGAGATTAGAGTATCGGTCGA”, the binding signal worked out at 3.5 log2 normalized intensity. The same measure for “TTCCTGGCCTCTCTGCAAATTTGCCTTGTCGCCTAGGGAGATTAGAGTATCGGTCGA”: 0.448 log2 normalized intensity; for “CCTTTGGTGCCTCTTTTTTCTTGTTGACTTGCCTAGGGAGATTAGAGTATCGGTCGA”: 1.91 log2 normalized intensity. With “GGAAAGAACAGGTCAAAGGTCAGTTTCTTTGCCTAGGGAGATTAGAGTATCGGTCGA”, the binding signal worked out at 7.69 log2 normalized intensity. The same measure for “ATCGCCCTTTGAGGAGGCCTTTCCTGACCCGCCTAGGGAGATTAGAGTATCGGTCGA”: 3.43 log2 normalized intensity; for “GGTTGTCAGACTGGTGTAGTGGGGAGGGCAGCCTAGGGAGATTAGAGTATCGGTCGA”: 1.35 log2 normalized intensity; for “CACAGCTGGACTTTGGCTGCAAAATTTGAAGCCTAGGGAGATTAGAGTATCGGTCGA”: 3.88 log2 normalized intensity. The same measure for “TGTTTGAGTTCCAAAGTCCATGTTCATAACGCCTAGGGAGATTAGAGTATCGGTCGA”: 5.66 log2 normalized intensity.

With “GCAATGTGGACTTTGTCCTGTGGGCTGTAAGCCTAGGGAGATTAGAGTATCGGTCGA”, the binding signal was found to be 8.03 log2 normalized intensity. For the sequence “GGTTCAAAGGTCATTTCTGCTTGCAACCAAGCCTAGGGAGATTAGAGTATCGGTCGA”, the binding signal is 5.81 log2 normalized intensity. The same measure for “ATTATGGTAGGCAGCCTCTGAGATGGACTCGCCTAGGGAGATTAGAGTATCGGTCGA”: 3.96 log2 normalized intensity.

As to “ACTTTGACCTTGGCACTGAAGAATGTCTAAGCCTAGGGAGATTAGAGTATCGGTCGA”, the binding signal amounted to 2.09 log2 normalized intensity. As to “CCTTACCTCCATTAACTAACCTTTGAACCAGCCTAGGGAGATTAGAGTATCGGTCGA”, the binding signal worked out at 7.58 log2 normalized intensity.

With “ATGCCCAAATGAATAATCCCCTCCTGGACTGCCTAGGGAGATTAGAGTATCGGTCGA”, the binding signal turned out to be 3.33 log2 normalized intensity. The same measure for “TGGAGCATGACCCTTTGCAGGTGGGAGAGGGCCTAGGGAGATTAGAGTATCGGTCGA”: 0.928 log2 normalized intensity.
